Test systems include DU-145 prostate; K-562 leukemia; MALME-3M melanoma; MDA-MB-231 breast; RXF 393 renal; SF-268 CNS; SF-295 CNS; SF-539 CNS; UACC-257 melanoma; M14 melanoma.
What all share (experiment): NCI-60 one-dose screen, 48 h (100 = growth as untreated, 0 = no growth, -100 = all killed)
Common to all, as to settings: 10 µM unless noted

The record followed here is PubChem BioAssay (NCI).

This is part of a sample that, as a whole, favours compounds with a hit. Of some 83,000 tested, about 20% had one in any assay.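 96-well plates, one dose, 48 hours. Percent growth reported; active if below 10.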 Unmarked numbers belong to inactive results. The source made the active and inactive calls.

In the case of `COC(=O)/C=C1\S/C(=N\NC(=O)c2cc3ccc2/C=C\c2ccc(cc2)/C=C\3)N(c2ccccc2)C1=O`, the growth in the assay on DU-145 prostate is 50.9%; with K-562 leukemia, 27%; with MALME-3M melanoma, 78.8%; in the assay on MDA-MB-231 breast, 32.5%; in the assay with RXF 393 renal it was 5.34% (active); in the assay with SF-268 CNS it was 72.5%. In addition, the growth was 62.6% in the assay on SF-295 CNS, -22.5% (active) with SF-539 CNS, 69.2% with UACC-257 melanoma and 53.1% in the assay with M14 melanoma.
As for `CC(=O)Nc1cccc(-c2ccc3c(c2)NC(=O)/C3=C\c2ccc[nH]2)c1`, the growth is 57.4% in the assay on DU-145 prostate; 12.3% in the assay with K-562 leukemia; 71.7% in the assay with MALME-3M melanoma; 34.9% with MDA-MB-231 breast; 54.3% with RXF 393 renal; 67.5% in the assay with SF-268 CNS. Besides, the growth is 32.6% with SF-295 CNS, 28.1% with SF-539 CNS, 73.2% in the assay on UACC-257 melanoma and 39.1% with M14 melanoma.
With `COc1ccc(CCn2cncc2-c2c[nH]c3ccccc23)cc1`, the growth with DU-145 prostate is 102%; with K-562 leukemia, 87%; in the assay with MALME-3M melanoma it was 90.8%; in the assay with MDA-MB-231 breast, 74.5%; in the assay on RXF 393 renal it was 87.8%; with SF-268 CNS it was 80.9%. In addition, the growth was 74.1% in the assay with SF-295 CNS, 93.4% in the assay on SF-539 CNS, 102% in the assay on UACC-257 melanoma and 92.6% in the assay on M14 melanoma.
In the case of `C=C(C)[C@@H]1CC[C@]2(C(=O)N3CCN(C)CC3)CC[C@]3(C)[C@H](CC[C@@H]4[C@@]5(C)C/C(=C/c6cccnc6)C(=O)C(C)(C)[C@@H]5CC[C@]43C)[C@@H]12`, the growth with DU-145 prostate is 74%; in the assay with K-562 leukemia, 21.9%; with MALME-3M melanoma, 71.4%; with MDA-MB-231 breast, 74.9%; in the assay on RXF 393 renal it was 52.2%; with SF-268 CNS, 72.7%. Besides, the growth is 87.3% in the assay with SF-295 CNS, 74.5% in the assay on SF-539 CNS, 66.6% in the assay on UACC-257 melanoma and 69.5% in the assay on M14 melanoma.
`c1ccc(-c2cn3c(ccc4ccccc43)n2)cc1`: the growth with DU-145 prostate was 87.8%; in the assay on K-562 leukemia, 20.8%; in the assay with MALME-3M melanoma, 80.7%; with MDA-MB-231 breast it was 55.8%; in the assay on RXF 393 renal, 86%; with SF-268 CNS, 74.7%. Also, the growth with SF-295 CNS was 60.2%; with SF-539 CNS, 62.6%; in the assay on UACC-257 melanoma, 78.9%; with M14 melanoma it was 32.2%.
For `CC(=O)N1c2ccccc2NC2=C(C(=O)NC2(C)C)C1c1ccco1` (stereo not given), the growth with DU-145 prostate was 100%; in the assay on K-562 leukemia it was 77.1%; with MALME-3M melanoma it was 80.5%; in the assay on MDA-MB-231 breast, 96.4%; with RXF 393 renal, 58%; in the assay with SF-268 CNS, 77.2%. In addition, the growth is 96.6% in the assay on SF-295 CNS, 94.6% in the assay on SF-539 CNS, 75.1% with UACC-257 melanoma and 68.6% with M14 melanoma.
Consider `C=C1C(=O)O[C@H]2[C@H]1CC/C(COC(=O)NCCc1c[nH]c3ccc(OC)cc13)=C\CC[C@@]1(C)O[C@@H]21`, for which the growth was 10.6% with DU-145 prostate; 3.56% (active) in the assay on K-562 leukemia; -37.2% (active) in the assay with MALME-3M melanoma; 39.1% in the assay on MDA-MB-231 breast; -81.7% (active) in the assay with RXF 393 renal; 60.1% with SF-268 CNS. Moreover, the growth in the assay with SF-295 CNS is 86.2%; with SF-539 CNS it was -24.7% (active); with UACC-257 melanoma it was 30.6%; in the assay with M14 melanoma it was 14.1%.
Take `O=[N+]([O-])c1cc(Br)c2cccc3c2c1CC3`: the growth was 112% in the assay on DU-145 prostate; 100% with K-562 leukemia; 120% with MALME-3M melanoma; 87.1% in the assay with MDA-MB-231 breast; 110% with RXF 393 renal; 109% in the assay with SF-268 CNS. Further, the growth in the assay with SF-295 CNS is 116%; in the assay on SF-539 CNS, 103%; in the assay with UACC-257 melanoma, 106%; with M14 melanoma, 104%.
Take `CCOC(=O)/C(C#N)=C1/NNC(=Nc2cccnc2)S1`: the growth in the assay with DU-145 prostate was 105%; with K-562 leukemia it was 99.8%; in the assay on MALME-3M melanoma, 105%; in the assay with MDA-MB-231 breast it was 98.8%; in the assay on RXF 393 renal it was 110%; with SF-268 CNS, 100%. Moreover, the growth in the assay on SF-295 CNS is 98.9%; with SF-539 CNS, 102%; in the assay on UACC-257 melanoma, 78.3%; with M14 melanoma, 95.9%.
On to `C#CCNC(=O)[C@H](Cc1ccccc1)NC(=O)[C@]12CC[C@@H](C(=C)C)[C@@H]1[C@H]1CC[C@@H]3[C@@]4(C)CCC(=O)C(C)(C)[C@@H]4CC[C@@]3(C)[C@]1(C)CC2`, for which the growth with DU-145 prostate was 91.6%; in the assay on K-562 leukemia, 31.8%; in the assay on MALME-3M melanoma it was 88.8%; in the assay on MDA-MB-231 breast, 79.1%; with RXF 393 renal, 82.9%; in the assay with SF-268 CNS, 74.3%. The growth in the assay with SF-295 CNS was 73.4%; in the assay with SF-539 CNS, 99.9%; with UACC-257 melanoma, 59.4%; in the assay on M14 melanoma, 81.7%.
As for `C/C(=N\NC(=O)CSc1nc2ccccc2c(=O)n1Cc1ccc(S(N)(=O)=O)cc1)c1ccc(F)cc1`, the growth in the assay on DU-145 prostate is 111%; in the assay on K-562 leukemia it was 103%; in the assay with MALME-3M melanoma, 106%; in the assay on MDA-MB-231 breast, 101%; in the assay with RXF 393 renal, 109%; in the assay on SF-268 CNS, 98.8%. For the same compound, the growth in the assay with SF-295 CNS is 102%; in the assay on SF-539 CNS it was 104%; in the assay on UACC-257 melanoma, 107%; in the assay on M14 melanoma, 107%.
As for `Cn1ccc2c1CC1CN(Cc3ccco3)C(=O)C1C2C(=O)O` (stereo not given), the growth was 89.2% in the assay on DU-145 prostate; 97.4% in the assay with K-562 leukemia; 98.5% with MALME-3M melanoma; 97.1% with MDA-MB-231 breast; 111% in the assay on RXF 393 renal; 92.6% in the assay with SF-268 CNS. Moreover, the growth is 100% in the assay on SF-295 CNS, 96.3% in the assay with SF-539 CNS, 97% with UACC-257 melanoma and 103% in the assay with M14 melanoma.
As for `CCOC(=O)Nc1ccc(-c2ccc3c(c2)NC(=O)/C3=C\c2ccc[nH]2)cc1`, the growth in the assay on DU-145 prostate was 110%; with K-562 leukemia, 92.3%; in the assay with MALME-3M melanoma, 110%; with MDA-MB-231 breast, 69.3%; in the assay with RXF 393 renal, 112%; in the assay with SF-268 CNS, 100%. Besides, the growth is 101% in the assay with SF-295 CNS, 94% in the assay on SF-539 CNS, 113% in the assay with UACC-257 melanoma and 103% in the assay with M14 melanoma.
